Source: PubChem BioAssay AID1159580 (chemical genetic matrix, 2015)
Several values for one entry are separate records, joined by “and”; a condition that tells them apart may be missing. Equal entries are not always repeated. Among all 5,500 compounds or so, about 2,000 (36%) were called active. Inconclusive results (about 18%) are left out. Rule as the data show it: active = normalized growth mostly below about 0.91 (no sharp cut-off); inconclusive = no clear call, values can overlap the other calls; inactive = mostly above about 0.92. This is one part of the list.

Assay: chemical genetic growth profiling, strain panel (AID 1159580);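 also: tested at 20 µM; growth read once vehicle control cultures reached saturation at 30 °C; 1 = growth at the plate median or of vehicle wells; lower values mean less growth of the strain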
Conditions: growth OD

Measured: normalized growth

Cc1cc(C(C)(C)C)c(O)c(C)c1CC1=NCCN1
inactive: S. cerevisiae deletion strains, locus YJR066W, strain TOR1, stronger effect = lower value 0.928 | S. cerevisiae deletion strains, locus YJR075W, strain HOC1, stronger effect = lower value 0.995 | S. cerevisiae deletion strains, locus YKL009W, strain mrt4, stronger effect = lower value 1.01 | S. cerevisiae deletion strains, locus YKL068W, stronger effect = lower value 1 | S. cerevisiae deletion strains, locus YKL085W, strain MDH1 (second series), stronger effect = lower value 1 | S. cerevisiae deletion strains, locus YKL085W, strain MDH1, stronger effect = lower value 1 | S. cerevisiae deletion strains, locus YKL160W, strain elf1, stronger effect = lower value 1.02 | S. cerevisiae deletion strains, locus YKL190W, strain CNB1, stronger effect = lower value 0.991 | S. cerevisiae deletion strains, locus YKR001C, strain vps1, stronger effect = lower value 1.02 | S. cerevisiae deletion strains, locus YKR026C, strain gcn3, stronger effect = lower value 1.01 | S. cerevisiae deletion strains, locus YKR091W, strain srl3, stronger effect = lower value 0.996 | S. cerevisiae deletion strains, locus YLL001W, strain dnm1, stronger effect = lower value 1.01 | S. cerevisiae deletion strains, locus YLL026W, stronger effect = lower value 1.02 | S. cerevisiae deletion strains, locus YLL041C, strain sdh2, stronger effect = lower value 1.01 | S. cerevisiae deletion strains, locus YLR027C, strain aat2, stronger effect = lower value 1 | S. cerevisiae deletion strains, locus YLR039C, strain RIC1, stronger effect = lower value 1.01 | S. cerevisiae deletion strains, locus YLR058C, strain SHM2, stronger effect = lower value 0.991 | S. cerevisiae deletion strains, locus YLR102C, strain apc9, stronger effect = lower value 1 | S. cerevisiae deletion strains, locus YLR113W, strain HOG1, stronger effect = lower value 0.997 | S. cerevisiae deletion strains, locus YLR221C, strain rsa3, stronger effect = lower value 1.01 | S. cerevisiae deletion strains, locus YLR258W, strain gsy2, stronger effect = lower value 1 | S. cerevisiae deletion strains, locus YLR262C, strain YPT6 (second series), stronger effect = lower value 1.02 | S. cerevisiae deletion strains, locus YLR262C, strain YPT6, stronger effect = lower value 0.974 | S. cerevisiae deletion strains, locus YLR268W, strain sec22, stronger effect = lower value 1.01 | S. cerevisiae deletion strains, locus YLR320W, strain mms22, stronger effect = lower value 1.02 | S. cerevisiae deletion strains, locus YLR330W, strain CHS5, stronger effect = lower value 0.999 | S. cerevisiae deletion strains, locus YLR342W, strain FKS1 (second series), stronger effect = lower value 0.984 | S. cerevisiae deletion strains, locus YLR342W, strain FKS1, stronger effect = lower value 1 | S. cerevisiae deletion strains, locus YLR357W, strain rsc2, stronger effect = lower value 1.02 | S. cerevisiae deletion strains, locus YLR370C, strain arc18, stronger effect = lower value 1.01 | S. cerevisiae deletion strains, locus YLR371W, strain rom2, stronger effect = lower value 1.01 | S. cerevisiae deletion strains, locus YLR384C, strain iki3, stronger effect = lower value 1.02 | S. cerevisiae deletion strains, locus YLR418C, strain cdc73, stronger effect = lower value 1.02 | S. cerevisiae deletion strains, locus YML016C, strain PPZ1, stronger effect = lower value 0.998 | S. cerevisiae deletion strains, locus YML032C, strain rad52, stronger effect = lower value 0.999 | S. cerevisiae deletion strains, locus YML120C, strain ndi1, stronger effect = lower value 1.01 | S. cerevisiae deletion strains, locus YML124C, strain tub3, stronger effect = lower value 1.02 | S. cerevisiae deletion strains, locus YMR058W, strain fet3, stronger effect = lower value 1.01 | S. cerevisiae deletion strains, locus YMR078C, strain ctf18, stronger effect = lower value 1.02 | S. cerevisiae deletion strains, locus YMR125W, strain sto1, stronger effect = lower value 1 | S. cerevisiae deletion strains, locus YMR129W, stronger effect = lower value 1 | S. cerevisiae deletion strains, locus YMR205C, strain PFK2, stronger effect = lower value 1.04 | S. cerevisiae deletion strains, locus YMR223W, strain ubp8, stronger effect = lower value 1 | S. cerevisiae deletion strains, locus YMR231W, strain pep5, stronger effect = lower value 1.01 | S. cerevisiae deletion strains, locus YMR263W, strain SAP30, stronger effect = lower value 1 | S. cerevisiae deletion strains, locus YMR307W, strain GAS1, stronger effect = lower value 0.985 and 0.998 | S. cerevisiae deletion strains, locus YNL067W, strain RPL9B, stronger effect = lower value 0.988 | S. cerevisiae deletion strains, locus YNL071W, strain lat1, stronger effect = lower value 1 | S. cerevisiae deletion strains, locus YNL128W, strain TEP1, stronger effect = lower value 0.998 and 1.04 | S. cerevisiae deletion strains, locus YNL153C, strain GIM3, stronger effect = lower value 0.996 and 1.01 | S. cerevisiae deletion strains, locus YNL175C, strain NOP13, stronger effect = lower value 1 | S. cerevisiae deletion strains, locus YNL183C, strain NPR1, stronger effect = lower value 0.936 | S. cerevisiae deletion strains, locus YNL197C, strain WHI3, stronger effect = lower value 1.01 | S. cerevisiae deletion strains, locus YNL209W, strain ssb2, stronger effect = lower value 1 | S. cerevisiae deletion strains, locus YNL224C, strain SQS1, stronger effect = lower value 1.02 | S. cerevisiae deletion strains, locus YNL233W, strain BNI4, stronger effect = lower value 1 | S. cerevisiae deletion strains, locus YNL248C, strain rpa49, stronger effect = lower value 0.997 | S. cerevisiae deletion strains, locus YNL250W, strain rad50, stronger effect = lower value 1.01 | S. cerevisiae deletion strains, locus YNL271C, strain bni1, stronger effect = lower value 1.02 | S. cerevisiae deletion strains, locus YNL298W, strain CLA4, stronger effect = lower value 0.982 | S. cerevisiae deletion strains, locus YNL307C, strain MCK1, stronger effect = lower value 1.01 | S. cerevisiae deletion strains, locus YNL322C, strain KRE1 (second series), stronger effect = lower value 1.03 | S. cerevisiae deletion strains, locus YNL322C, strain KRE1, stronger effect = lower value 0.998 | S. cerevisiae deletion strains, locus YNR049C, strain mso1, stronger effect = lower value 1.01 | S. cerevisiae deletion strains, locus YNR052C, strain pop2, stronger effect = lower value 1.02 | S. cerevisiae deletion strains, locus YOL006C, strain TOP1, stronger effect = lower value 1.01 | S. cerevisiae deletion strains, locus YOL012C, strain htz1 1.23 | S. cerevisiae deletion strains, locus YOL147C, strain pex11, stronger effect = lower value 1.01 | S. cerevisiae deletion strains, locus YOR001W, strain rrp6, stronger effect = lower value 0.97 | S. cerevisiae deletion strains, locus YOR061W, strain CKA2, stronger effect = lower value 1 | S. cerevisiae deletion strains, locus YOR069W, strain VPS5, stronger effect = lower value 0.997 | S. cerevisiae deletion strains, locus YOR070C, strain gyp1, stronger effect = lower value 1.01 | S. cerevisiae deletion strains, locus YOR080W, strain dia2, stronger effect = lower value 1 | S. cerevisiae deletion strains, locus YOR083W, strain WHI5 (second series), stronger effect = lower value 1.02 | S. cerevisiae deletion strains, locus YOR083W, strain WHI5, stronger effect = lower value 1.03 | S. cerevisiae deletion strains, locus YOR106W, strain vam3, stronger effect = lower value 1.02 | S. cerevisiae deletion strains, locus YOR136W, strain idh2, stronger effect = lower value 1 | S. cerevisiae deletion strains, locus YOR144C, strain elg1, stronger effect = lower value 1 | S. cerevisiae deletion strains, locus YOR184W, strain ser1, stronger effect = lower value 1.01 | S. cerevisiae deletion strains, locus YOR231W, strain MKK1, stronger effect = lower value 1.01 | S. cerevisiae deletion strains, locus YOR265W, strain rbl2, stronger effect = lower value 1 | S. cerevisiae deletion strains, locus YOR270C, strain vph1, stronger effect = lower value 1.01 | S. cerevisiae deletion strains, locus YOR290C, strain snf2, stronger effect = lower value 1.03 | S. cerevisiae deletion strains, locus YOR316C, strain cot1, stronger effect = lower value 1 | S. cerevisiae deletion strains, locus YPL051W, strain arl3, stronger effect = lower value 1.02 | S. cerevisiae deletion strains, locus YPL055C, strain LGE1, stronger effect = lower value 0.983 | S. cerevisiae deletion strains, locus YPL078C, strain atp4, stronger effect = lower value 1.01 | S. cerevisiae deletion strains, locus YPL106C, strain sse1, stronger effect = lower value 1.04 | S. cerevisiae deletion strains, locus YPL240C, strain hsp82, stronger effect = lower value 0.994 | S. cerevisiae deletion strains, locus YPL256C, strain CLN2, stronger effect = lower value 0.961 | S. cerevisiae deletion strains, locus YPR119W, strain clb2, stronger effect = lower value 1 | S. cerevisiae deletion strains, locus YPR141C, strain kar3, stronger effect = lower value 1.01 | S. cerevisiae deletion strains, locus YPR163C, strain tif3, stronger effect = lower value 1.02 | S. cerevisiae deletion strains, locus YPR167C, strain met16, stronger effect = lower value 1.01 | S. cerevisiae deletion strains, strain wtn01, stronger effect = lower value 1.01 | S. cerevisiae strains, strain wild type, stronger effect = lower value 0.984
